Measurements published in the supplement of paper PMC12669032.

Experiments:
Assay in all cases: growth AUC relative to DMSO control (median of replicates) (fraction); higher = more growth (less inhibition), active = hit call of the paper
Conditions in all cases: 20 µM; 24 h;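 active = AUC reduced over 20% with Padj below 0.05 in at least 2 of 3 replicates; inactive = otherwise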
Coprococcus comes = tested on: Coprococcus comes
Method in brief: (§1)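 Gut bacterial monocultures in mGAM were treated with 20 µM compound (1% DMSO) and grown anaerobically at 37 °C in round-bottom 96-well plates from OD600 0.05. OD600 was read hourly for 24 h, with the minimum OD set to 0. Area under the growth curve was normalised to the plate median of solvent-only wells, or to row and column medians on the industrial chemical plate. Each value is the median of three biological replicates, each grown on a separate day.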

Escherichia coli ED1a = tested on: Escherichia coli ED1a
Method in brief: as §1

Escherichia coli IAI1 = tested on: Escherichia coli IAI1
Method in brief: as §1

Eubacterium rectale = tested on: Eubacterium rectale
Method in brief: as §1

[1] = tested on: Fusobacterium nucleatum subsp. animalis
Method in brief: as §1

Lactobacillus gasseri = tested on: Lactobacillus gasseri
Method in brief: as §1

Lactobacillus paracasei = tested on: Lactobacillus paracasei
Method in brief: as §1

Odoribacter splanchnicus = tested on: Odoribacter splanchnicus
Method in brief: as §1

[2] = tested on: Parabacteroides distasonis
Method in brief: as §1

Parabacteroides merdae = tested on: Parabacteroides merdae
Method in brief: as §1

Roseburia intestinalis = tested on: Roseburia intestinalis
Method in brief: as §1

Streptococcus salivarius = tested on: Streptococcus salivarius
Method in brief: as §1

Measured: growth AUC

C=CCC1=C(C)C(OC(=O)C2C(C=C(C)C)C2(C)C)CC1=O (mixture of isomers)
inactive: Coprococcus comes 0.963 | Escherichia coli ED1a 0.968 | Escherichia coli IAI1 1.01 | Eubacterium rectale 1.09 | [1] 1.01 | Lactobacillus gasseri 0.818 | Lactobacillus paracasei 0.943 | Odoribacter splanchnicus 1.01 | [2] 0.771 | Parabacteroides merdae 0.955 | Roseburia intestinalis 0.924 | Streptococcus salivarius 0.953

O=P(Oc1ccccc1)(Oc1ccccc1)Oc1ccccc1
active: [2] 0.594
inactive: Coprococcus comes 0.937 | Escherichia coli ED1a 1 | Escherichia coli IAI1 0.993 | Eubacterium rectale 0.977 | [1] 0.828 | Lactobacillus gasseri 0.943 | Lactobacillus paracasei 0.958 | Odoribacter splanchnicus 1.01 | Parabacteroides merdae 0.842 | Roseburia intestinalis 0.937 | Streptococcus salivarius 0.957

CCCCN(CC)C(=O)SCCC
inactive: Coprococcus comes 1.03 | Escherichia coli ED1a 1.01 | Escherichia coli IAI1 1.01 | Eubacterium rectale 0.982 | [1] 1.07 | Lactobacillus gasseri 0.972 | Lactobacillus paracasei 1.02 | Odoribacter splanchnicus 0.981 | [2] 1.01 | Parabacteroides merdae 1.02 | Roseburia intestinalis 1.03 | Streptococcus salivarius 0.996

O=C(Nc1ccccc1)Nc1cnns1
inactive: Coprococcus comes 0.971 | Escherichia coli ED1a 0.91 | Escherichia coli IAI1 0.884 | Eubacterium rectale 1 | [1] 0.955 | Lactobacillus gasseri 0.925 | Lactobacillus paracasei 1.09 | Odoribacter splanchnicus 0.938 | [2] 0.94 | Parabacteroides merdae 0.955 | Roseburia intestinalis 0.918 | Streptococcus salivarius 0.891

CCNc1nc(NCC)nc(SC)n1
inactive: Coprococcus comes 0.99 | Escherichia coli ED1a 1.02 | Escherichia coli IAI1 0.99 | Eubacterium rectale 1.02 | [1] 1.06 | Lactobacillus gasseri 1.13 | Lactobacillus paracasei 1.08 | Odoribacter splanchnicus 0.88 | [2] 1.01 | Parabacteroides merdae 1.04 | Roseburia intestinalis 1.08 | Streptococcus salivarius 0.978

COc1ccc(-c2ccccc2)cc1NNC(=O)OC(C)C
inactive: Coprococcus comes 0.957 | Escherichia coli ED1a 1.03 | Escherichia coli IAI1 1.01 | Eubacterium rectale 1 | [1] 0.965 | Lactobacillus gasseri 0.967 | Lactobacillus paracasei 0.971 | Odoribacter splanchnicus 0.948 | [2] 0.892 | Parabacteroides merdae 0.937 | Roseburia intestinalis 1.03 | Streptococcus salivarius 1.02

CC(C)Oc1cc(-n2nc(C(C)(C)C)oc2=O)c(Cl)cc1Cl
inactive: Coprococcus comes 1.01 | Escherichia coli ED1a 0.96 | Escherichia coli IAI1 0.993 | Eubacterium rectale 1.04 | [1] 1 | Lactobacillus gasseri 0.803 | Lactobacillus paracasei 1.01 | Odoribacter splanchnicus 0.967 | Parabacteroides merdae 0.96 | Roseburia intestinalis 0.931 | Streptococcus salivarius 0.971
active: [2] 0.705

CC(Cc1ccc(C(C)(C)C)cc1)CN1C[C@@H](C)O[C@@H](C)C1 (stereo partly drawn)
inactive: Coprococcus comes 1.03 | Escherichia coli ED1a 1.01 | Escherichia coli IAI1 1.06 | Eubacterium rectale 0.983 | [1] 1.07 | Lactobacillus gasseri 1.06 | Lactobacillus paracasei 1.07 | Odoribacter splanchnicus 1.07 | [2] 0.985 | Parabacteroides merdae 0.999 | Roseburia intestinalis 1.06 | Streptococcus salivarius 0.999

CO/N=C(/C(=O)OC)c1ccccc1CO/N=C(\C)c1cccc(C(F)(F)F)c1
inactive: Coprococcus comes 0.976 | Escherichia coli ED1a 0.978 | Escherichia coli IAI1 0.985 | Eubacterium rectale 0.973 | [1] 0.953 | Lactobacillus gasseri 1.1 | Lactobacillus paracasei 0.831 | Odoribacter splanchnicus 1.01 | [2] 0.887 | Parabacteroides merdae 0.901 | Roseburia intestinalis 1.06 | Streptococcus salivarius 0.998

CN1CSC(=S)N(C)C1
inactive: Coprococcus comes 0.957 | Escherichia coli ED1a 0.991 | Escherichia coli IAI1 0.994 | Eubacterium rectale 1.06 | [1] 0.966 | Lactobacillus gasseri 1.07 | Lactobacillus paracasei 1.04 | Odoribacter splanchnicus 0.988 | [2] 0.991 | Parabacteroides merdae 0.976 | Roseburia intestinalis 1.03 | Streptococcus salivarius 0.983

CN(C)S(=O)(=O)N(SC(F)(Cl)Cl)c1ccccc1
inactive: Coprococcus comes 1.04 | Escherichia coli ED1a 1.03 | Escherichia coli IAI1 1.01 | Eubacterium rectale 1.09 | [1] 1.06 | Lactobacillus gasseri 1.03 | Lactobacillus paracasei 1.07 | Odoribacter splanchnicus 1.04 | [2] 1.02 | Parabacteroides merdae 0.99 | Roseburia intestinalis 0.993 | Streptococcus salivarius 0.998

Nc1cc(Cl)ccc1Cl
inactive: Coprococcus comes 1 | Escherichia coli ED1a 1 | Escherichia coli IAI1 1.01 | Eubacterium rectale 0.989 | [1] 1.07 | Lactobacillus gasseri 1.04 | Lactobacillus paracasei 0.958 | Odoribacter splanchnicus 1 | [2] 1.02 | Parabacteroides merdae 1.04 | Roseburia intestinalis 1.09 | Streptococcus salivarius 1

CCOP(=S)(OCC)Oc1cc(Cl)c(Br)cc1Cl
inactive: Coprococcus comes 0.976 | Escherichia coli ED1a 1.02 | Escherichia coli IAI1 0.992 | Eubacterium rectale 1.05 | [1] 1.08 | Lactobacillus gasseri 0.868 | Lactobacillus paracasei 1 | Odoribacter splanchnicus 0.968 | [2] 0.891 | Parabacteroides merdae 0.962 | Roseburia intestinalis 0.948 | Streptococcus salivarius 0.958

O=[N+]([O-])c1ccc2ccc3cccc4ccc1c2c34
inactive: Coprococcus comes 0.972 | Escherichia coli ED1a 0.988 | Escherichia coli IAI1 0.99 | Lactobacillus gasseri 0.99 | Lactobacillus paracasei 1.02 | Roseburia intestinalis 1.28 | Streptococcus salivarius 1.06
active: Eubacterium rectale 0.577 | [1] 0.401 | Odoribacter splanchnicus 0.0656 | [2] 0.579 | Parabacteroides merdae 0.495

Oc1ccc(C(c2ccc(O)cc2)(C(F)(F)F)C(F)(F)F)cc1
inactive: Coprococcus comes 1.06 | Escherichia coli ED1a 0.969 | Escherichia coli IAI1 1 | Lactobacillus gasseri 0.577 | Lactobacillus paracasei 0.727 | Streptococcus salivarius 0.85
active: Eubacterium rectale 0.792 | [1] 0.595 | Odoribacter splanchnicus 0.0871 | [2] 0.0433 | Parabacteroides merdae 0.515 | Roseburia intestinalis 0.661

CCOP(=S)(OCC)SCn1c(=O)oc2cc(Cl)ccc21
inactive: Coprococcus comes 1 | Escherichia coli ED1a 0.981 | Escherichia coli IAI1 0.974 | Eubacterium rectale 1 | [1] 0.93 | Lactobacillus gasseri 0.918 | Lactobacillus paracasei 0.994 | Odoribacter splanchnicus 0.979 | [2] 0.892 | Parabacteroides merdae 0.955 | Roseburia intestinalis 0.932 | Streptococcus salivarius 0.98

O=C(O)c1nc(Cl)ccc1Cl
inactive: Coprococcus comes 1.03 | Escherichia coli ED1a 0.995 | Escherichia coli IAI1 1.01 | Eubacterium rectale 0.952 | [1] 0.998 | Lactobacillus gasseri 1.09 | Lactobacillus paracasei 1.03 | Odoribacter splanchnicus 1.01 | [2] 1.03 | Parabacteroides merdae 1.03 | Roseburia intestinalis 1.07 | Streptococcus salivarius 1.02

C#CCN1CC(=O)N(COC(=O)C2C(C=C(C)C)C2(C)C)C1=O (mixture of isomers)
inactive: Coprococcus comes 0.982 | Escherichia coli ED1a 0.991 | Escherichia coli IAI1 0.968 | Eubacterium rectale 0.805 | [1] 0.945 | Lactobacillus gasseri 0.994 | Lactobacillus paracasei 0.997 | Odoribacter splanchnicus 0.958 | [2] 0.996 | Parabacteroides merdae 0.927 | Roseburia intestinalis 1.04 | Streptococcus salivarius 0.943

CC(C)[C@H](C(=O)O[C@H](C#N)c1cccc(Oc2ccccc2)c1)c1ccc(Cl)cc1
inactive: Coprococcus comes 0.973 | Escherichia coli ED1a 0.962 | Escherichia coli IAI1 0.959 | Eubacterium rectale 0.934 | [1] 0.954 | Lactobacillus gasseri 0.901 | Lactobacillus paracasei 1.01 | Odoribacter splanchnicus 1.09 | [2] 0.923 | Parabacteroides merdae 1.01 | Roseburia intestinalis 0.913 | Streptococcus salivarius 0.948

CCOP(=O)(OCC)OCC
inactive: Coprococcus comes 1.01 | Escherichia coli ED1a 1.01 | Escherichia coli IAI1 1.07 | Eubacterium rectale 1.01 | [1] 1.07 | Lactobacillus gasseri 0.931 | Lactobacillus paracasei 0.964 | Odoribacter splanchnicus 1.05 | [2] 1.03 | Parabacteroides merdae 1.05 | Roseburia intestinalis 1.07 | Streptococcus salivarius 0.994

CCNc1nc(Cl)nc(NC(C)(C)C#N)n1
inactive: Coprococcus comes 0.988 | Escherichia coli ED1a 1.02 | Escherichia coli IAI1 0.988 | Eubacterium rectale 0.889 | [1] 0.949 | Lactobacillus gasseri 1.19 | Lactobacillus paracasei 0.968 | Odoribacter splanchnicus 0.985 | [2] 1 | Parabacteroides merdae 1.01 | Roseburia intestinalis 1.03 | Streptococcus salivarius 0.976

CCOP(=O)(Sc1ccccc1)Sc1ccccc1
active: [2] 0.649
inactive: Coprococcus comes 1.02 | Escherichia coli ED1a 0.995 | Escherichia coli IAI1 0.982 | Eubacterium rectale 1.13 | [1] 1.08 | Lactobacillus gasseri 0.957 | Lactobacillus paracasei 0.953 | Odoribacter splanchnicus 0.965 | Parabacteroides merdae 0.934 | Roseburia intestinalis 0.946 | Streptococcus salivarius 0.948

CCNc1nc(NC(C)C)nc(OC)n1
inactive: Coprococcus comes 1.02 | Escherichia coli ED1a 1 | Escherichia coli IAI1 0.999 | Eubacterium rectale 1.05 | [1] 1.05 | Lactobacillus gasseri 0.911 | Lactobacillus paracasei 0.969 | Odoribacter splanchnicus 1.01 | [2] 0.922 | Parabacteroides merdae 0.982 | Roseburia intestinalis 0.953 | Streptococcus salivarius 0.945

CCSC(=O)N1CCCCCC1
inactive: Coprococcus comes 1.02 | Escherichia coli ED1a 0.991 | Escherichia coli IAI1 0.993 | Eubacterium rectale 0.977 | [1] 1.06 | Lactobacillus gasseri 1.06 | Lactobacillus paracasei 0.954 | Odoribacter splanchnicus 0.947 | [2] 0.997 | Parabacteroides merdae 1 | Roseburia intestinalis 1 | Streptococcus salivarius 1.01
